# Whole data set: some 33,000 sequences, median “e-score” near -0.05, cut for the highest 2% near 0.38. Shown is part of a subset that was picked to be rich in the highest values.
# Target: T1, SIX1-Q177R homeodomain (human, UniProt Q15475 108-198, Q177R)
# T1 sequence: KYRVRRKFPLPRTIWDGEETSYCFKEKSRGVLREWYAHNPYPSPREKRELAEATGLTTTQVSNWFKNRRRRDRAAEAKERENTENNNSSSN
# Test: universal protein binding microarray; Universal all-10-mer PBM (8x60K, AMADID 030236), 300 nM GST-tagged protein, Alexa Fluor 488 anti-GST; buffer, salt, pH and temperature not stated (as in Berger); high values mean tight binding
# Conditions: protein: ivt; tags: N-terminal GST; dsDNA, one strand shown
# Procedure, shortened: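 Duplicate protein binding microarrays (universal 'all 10-mer', 8×60K format) were incubated with GST-tagged homeodomains at 300 nM final concentration. Binding was quantified as 8-mer E-scores with the Universal PBM Analysis Suite.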
row,Sequence,binding signal [E-score]
1,GTGGGACA,0.171 ± 0.0189
2,CCCGCCCC,0.1792 ± 0.00129
3,ACCACAGT,0.22 ± 0.00384
4,AGATGACA,0.1652 ± 0.000311
5,CACAACTG,0.1786 ± 0.00129
6,CGATACCA,0.321 ± 0.00519
7,GAGACACA,0.241 ± 0.0428
8,ATCCCGGG,0.209 ± 0.0458
9,GGGATCCC,0.31 ± 0.0322
10,CCAACACG,0.377 ± 0.0116
11,ACACAATG,0.164 ± 0.079
12,ACCCCGAG,0.317 ± 0.0221
13,CAGGGTAC,0.162 ± 0.0178
14,AGTGCGGA,0.161 ± 0.0458
15,ACAGACAC,0.392 ± 0.013
16,ATAACACG,0.402 ± 0.0181
17,ATGACCCG,0.2 ± 0.00637
18,ACCGCGAA,0.1607 ± 0.000856
19,CACAGCTA,0.177 ± 0.0139
20,CACGGCTA,0.182 ± 0.0377
21,ACACGCAA,0.3952 ± 0.00317
22,CACACCGG,0.418 ± 0.0186

row,Sequence,binding signal [E-score]
1,CACACAGG,0.182 ± 0.0584
2,CACTCCTG,0.335 ± 0.0105
3,GTGCTCTA,0.221 ± 0.0342
4,CACCATTC,0.23 ± 0.0429
5,ACCAATAC,0.1574 ± 0.000269
6,CGGATCCA,0.232 ± 0.0264
7,CACCCACC,0.252 ± 0.0101
8,AACACCCC,0.4753 ± 0.00361
9,CACCTAGA,0.276 ± 0.00873
10,CCACTGGA,0.206 ± 0.0185
11,CTGTGCAC,0.216 ± 0.0216
12,AGACACCG,0.468 ± 0.0126
13,GTACACTA,0.432 ± 0.0136
14,AGGTGACA,0.251 ± 0.0589
15,CCCCTCCG,0.2736 ± 0.00272
16,AAAGGGGG,0.233 ± 0.0235
17,AATACCCC,0.185 ± 0.00616
18,AGGGACAC,0.402 ± 0.019
19,GGAGTTAA,0.266 ± 0.0274
20,ACACCTGA,0.4477 ± 0.00107
21,CAAGCGTG,0.165 ± 0.0253
22,ACACTGGC,0.379 ± 0.00546

row,Sequence,binding signal [E-score]
1,ACACCATG,0.4696 ± 0.00232
2,CCAGACAC,0.37 ± 0.0149
3,TGGGTACA,0.29 ± 0.00578
4,ATCCCTAG,0.154 ± 0.00215
5,ACACGAGA,0.352 ± 0.0163
6,CAACACAC,0.342 ± 0.0337
7,ACGCGAGT,0.162 ± 0.045
8,ACATCGTG,0.151 ± 0.0256
9,GCTGACAC,0.444 ± 0.00725
10,ACTCAACA,0.172 ± 0.00693
11,AGTGTCAC,0.45 ± 0.00611
12,ACCCCAGC,0.235 ± 0.0628
13,AAACACGG,0.3488 ± 0.00234
14,CCCCCCCG,0.218 ± 0.0264
15,ACACGATG,0.3915 ± 0.00105
16,CAAGCACC,0.176 ± 0.0183
17,CCTGGGTA,0.164 ± 0.00425
18,GTAACAGA,0.16 ± 0.00854
19,CCCTGAGG,0.177 ± 0.00892
20,ATCACACC,0.442 ± 0.00795
21,CCCCAAAC,0.197 ± 0.0113
22,CTTACACC,0.478 ± 0.00815

row,Sequence,binding signal [E-score]
1,ACGATCCG,0.232 ± 0.0258
2,AACCCGGA,0.201 ± 0.0406
3,CCTGTGTA,0.192 ± 0.0408
4,ACACCGGC,0.481 ± 0.00281
5,CCAGTGGG,0.224 ± 0.0185
6,TGGTGCAA,0.169 ± 0.0456
7,GTGTTGCA,0.3853 ± 0.00118
8,CGGGAGTA,0.26 ± 0.0317
9,AATCGACA,0.173 ± 0.025
10,TGGAGTAA,0.233 ± 0.068
11,CACGTGTC,0.398 ± 0.00923
12,ACCCGCCC,0.243 ± 0.0168
13,GAGTCAGA,0.21 ± 0.0213
14,CCCCTCTA,0.2508 ± 0.000354
15,CCCGCACA,0.228 ± 0.0266
16,GTTACACA,0.267 ± 0.0166
17,GGTATCGA,0.2937 ± 0.0007
18,AATAGACA,0.187 ± 0.00716
19,ACACGATA,0.3751 ± 0.00175
20,GGGAACAC,0.368 ± 0.0116
21,CTTCACAC,0.278 ± 0.0221
22,AACACGTG,0.371 ± 0.00902

row,Sequence,binding signal [E-score]
1,GGTGTGCA,0.391 ± 0.0295
2,AATCCACA,0.155 ± 0.0214
3,ACCTCGGG,0.273 ± 0.0151
4,CCCCCCTC,0.163 ± 0.0311
5,CTCGATCC,0.201 ± 0.00608
6,CCCCGGAC,0.152 ± 0.0324
7,CCGCCCGA,0.174 ± 0.00646
8,ACACACAC,0.315 ± 0.0422
9,ATGAGACA,0.159 ± 0.0072
10,CCACCGGA,0.203 ± 0.037
11,CACGGTAC,0.186 ± 0.0635
12,GCGAACCC,0.174 ± 0.0509
13,TCCATGGA,0.1596 ± 0.000424
14,GAGTGCTA,0.152 ± 0.00664
15,CACCCTAA,0.3263 ± 0.00228
16,AGAAGGTG,0.302 ± 0.0205
17,GTGTCTGA,0.364 ± 0.022
18,GCACACCA,0.401 ± 0.0217
19,CTGATACC,0.312 ± 0.00631
20,ATAAGGTG,0.217 ± 0.0216
21,CACTCGGA,0.177 ± 0.0507

# From PMC10668032, “Altered binding affinity of SIX1-Q177R correlates with enhanced WNT5A and WNT pathway effector expression in Wilms tumor”
